Measured potencies and affinities stand elsewhere. Calls of active or inactive are those of the source.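 How the source made its calls: active means compounds lowering cell ATP signal whose fitted half-effect dose is at most a set limit; inconclusive means flat fit showing moderate signal loss, or unreliable curve fit; inactive means the rest, including signal increases.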

Here are results for eight molecules from PubChem BioAssay AID651591 (Broad Institute, 2012).

The nature of this test: A375 melanoma cell viability loss, dose response, counter-screen for MITF modulator project, CellTiter-Glo luminescence, dry powder, set 9 (AID 651591). The conditions noted are these: CellTiter-Glo ATP luminescence, 24 h; series mostly up to 35 µM; activity change, negative = cytotoxicity: at the top concentration. On the technique in general: A counterscreen serves to expose hits that act by an unwanted route or on another target.
For `O=C1C=C(NS(=O)(=O)c2ccccc2)C(=O)c2ccccc21`, the “activity change, negative = cytotoxicity” value is -10.1% (inactive).

Regarding `CC(C)N1CCN(C2=C(Nc3ccc(F)cc3F)C(=O)c3ccccc3C2=O)CC1`, the “activity change, negative = cytotoxicity” value is -13% (inactive).

Consider `NC1=C(NS(=O)(=O)c2ccccc2)C(=O)c2ccccc2C1=O`, for which the “activity change, negative = cytotoxicity” value is -5.18% (inactive).

`O=C1C(Nc2ccccc2)=C(c2ccccc2)C(=O)c2ccccc21`: the “activity change, negative = cytotoxicity” value was -6.4% (inactive).

`NC1=C(NS(=O)(=O)c2ccc(Br)s2)C(=O)c2ccccc2C1=O`: the “activity change, negative = cytotoxicity” value is 0.175% (inactive).

As to `O=C1C=C(NS(=O)(=O)c2cccs2)C(=O)c2ccccc21`, the “activity change, negative = cytotoxicity” value is -2.97% (inactive).

On to `NC1=C(NS(=O)(=O)c2ccc(Br)cc2)C(=O)c2ccccc2C1=O`, for which the “activity change, negative = cytotoxicity” value is 1.99% (inactive).

For `O=C1C=C(NS(=O)(=O)c2ccc(Br)cc2)C(=O)c2ccccc21`, the “activity change, negative = cytotoxicity” value was -3.17% (inactive).
